Unmarked numbers belong to inactive results. Records with an inconclusive call do not appear. Where a call stands in place of a potency, no number is given. The source made the active and inactive calls. Unless noted, calls follow the shape of the dose curve; as a rule, active = well fitted curve in the direction sought with a large enough effect; inconclusive = small, poorly fitted or top-dose-only effect, or another doubt; inactive = no such curve, though single readings can be large; an effect the other way counts as inactive or inconclusive.
Key:
[1] = Validation screen for small molecules that induce genotoxicity in human embryonic kidney (HEK293T) cells expressing luciferase-tagged ELG1 (AID 493106)
How it was run: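 Cells were dispensed at 2,000 per well, then 23 nL compound or DMSO was pinned in. After 16 hr at 37 °C and 5% CO2, ONE-Glo reagent was added. Luciferase activity was measured following 30 min at room temperature.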

[2] = target: Thyrotropin-releasing hormone receptor (Homo sapiens) (UniProt P34981); assay: qHTS for Small Molecule Agonists and Allosteric Enhancers of Human TRH Receptor: Validation Screen for Agonists (AID 493127;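 active = calcium activation more than 3 SD above the typical response in the agonist read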;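 also: intracellular calcium rise by fluo-8 fluorescence before TRH EC20 addition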); details: TRH receptor agonist cell assay; at 2 µM; hits give high values
How it was run: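 Compounds are added by online pintool to dye-loaded TRHR cells while fluorescence is recorded every second. A rise in calcium signal during the agonist read marks activation; a later 10 nM TRH addition (EC20) serves the separate enhancer mode.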

[3] = qHTS for Inhibitors of Cell Surface uPA Generation: Validation Assay (AID 493164);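 also: RAW 264.7 macrophage cells exposed to compound for 18 h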
How it was run: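 ATP-Lite luminescence read-out: ATP remains high when uPA activity-dependent LF translocation into the cytoplasm is blocked. RAW 264.7 cells, 18 h compound exposure at 37 C; 7-point titration, 2.45 nM to 38.3 uM final.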

[4] = Validation screen for small molecules that induce DNA re-replication in SW480 colon adenocarcinoma cells (AID 504364)
How it was run: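 Image-based qHTS: compounds were incubated with SW480 cells for 48 hr, nuclei stained with Hoechst, and per-nucleus fluorescence intensity scanned to flag cells with excess DNA content.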

[5] = target: Peptidyl-prolyl cis-trans isomerase NIMA-interacting 1 (Homo sapiens) (UniProt Q13526); assay: qHTS Validation Assay to Find Inhibitors of Pin1 (AID 504536; active = well fitted inhibition curve with a large enough effect in the polarisation, with a control signal flat, not every such curve was filed as active; the % refers to the polarisation; also: potency is read from the fitted curve at half-maximal effect)
Chain of Peptidyl-prolyl cis-trans isomerase NIMA-interacting 1 (Homo sapiens) (Q13526 whole entry, looked up): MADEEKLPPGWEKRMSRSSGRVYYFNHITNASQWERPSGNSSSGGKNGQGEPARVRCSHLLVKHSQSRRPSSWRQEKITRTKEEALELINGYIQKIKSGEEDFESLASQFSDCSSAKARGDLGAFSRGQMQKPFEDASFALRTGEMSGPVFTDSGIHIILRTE
How it was run: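 Fluorescence polarization competition: compounds (titration) displace HiFluor-488-labeled Pin1-1b peptide from Pin1 (0.3 uM final) in pH 7.5 HEPES buffer with DTT, 10 min at room temperature; %Activity normalized to no-enzyme wells, curves fitted.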

[6] = target: Phosphoglycerate kinase, glycosomal (Trypanosoma brucei brucei) (UniProt P07378); assay: qHTS Validation Assay to Find Inhibitors of Phosphoglycerate Kinase (AID 504547); also: potency is read from the fitted curve at half-maximal effect
How it was run: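 In TEA buffer (100mM, pH 7.6) containing 5mM MgCl2 and 0.01% Tween-20, the GAPDH-coupled PGK reaction proceeded for 60 minutes at room temperature before a single luminescence reading using Kinase-Glo Plus.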

[7] = target: Ubiquitin carboxyl-terminal hydrolase 1 (Homo sapiens) (UniProt O94782); assay: Inhibitors of USP1/UAF1: Pilot qHTS (AID 504865); also: potency is read from the fitted curve at half-maximal effect; nearly all actives have a fitted effect of over 35% in size
Chain of Ubiquitin carboxyl-terminal hydrolase 1 (Homo sapiens) (O94782 whole entry, looked up): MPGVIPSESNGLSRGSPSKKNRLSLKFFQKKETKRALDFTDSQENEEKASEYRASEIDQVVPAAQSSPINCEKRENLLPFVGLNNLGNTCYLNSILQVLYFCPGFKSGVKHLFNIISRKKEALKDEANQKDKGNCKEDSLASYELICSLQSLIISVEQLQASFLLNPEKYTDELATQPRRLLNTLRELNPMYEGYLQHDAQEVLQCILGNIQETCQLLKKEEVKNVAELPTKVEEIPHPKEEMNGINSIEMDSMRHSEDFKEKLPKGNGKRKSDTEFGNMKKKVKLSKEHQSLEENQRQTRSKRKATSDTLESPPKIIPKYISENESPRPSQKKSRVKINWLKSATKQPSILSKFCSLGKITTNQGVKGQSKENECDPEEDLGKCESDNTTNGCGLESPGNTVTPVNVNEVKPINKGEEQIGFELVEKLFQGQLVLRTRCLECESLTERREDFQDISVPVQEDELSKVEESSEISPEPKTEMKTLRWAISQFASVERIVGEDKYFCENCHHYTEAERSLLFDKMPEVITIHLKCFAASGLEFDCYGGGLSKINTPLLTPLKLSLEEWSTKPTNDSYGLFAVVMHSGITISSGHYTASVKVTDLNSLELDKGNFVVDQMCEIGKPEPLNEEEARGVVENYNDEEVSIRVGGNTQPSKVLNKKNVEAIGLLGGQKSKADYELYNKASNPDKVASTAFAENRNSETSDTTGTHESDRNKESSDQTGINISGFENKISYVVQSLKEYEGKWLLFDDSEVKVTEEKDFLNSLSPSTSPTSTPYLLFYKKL
How it was run: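 Kinetic fluorescence assay: 1nM USP1/UAF1, 15 min compound preincubation, then 150nM Ub-Rho; 480/540 nm.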

[8] = target: Voltage-gated inwardly rectifying potassium channel KCNH2 (Homo sapiens) (UniProt Q12809); assay: qHTS Assay for Small Molecule Inhibitors of the Human hERG Channel Activity (AID 588834);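 also: U2OS cells transduced with hERG by BacMam; top concentration of the series differs between compounds; lower thallium flux fluorescence means stronger hERG block; nearly all actives have a fitted effect of over 50% in size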
Chain of Voltage-gated inwardly rectifying potassium channel KCNH2 (Homo sapiens) (Q12809 whole entry, looked up): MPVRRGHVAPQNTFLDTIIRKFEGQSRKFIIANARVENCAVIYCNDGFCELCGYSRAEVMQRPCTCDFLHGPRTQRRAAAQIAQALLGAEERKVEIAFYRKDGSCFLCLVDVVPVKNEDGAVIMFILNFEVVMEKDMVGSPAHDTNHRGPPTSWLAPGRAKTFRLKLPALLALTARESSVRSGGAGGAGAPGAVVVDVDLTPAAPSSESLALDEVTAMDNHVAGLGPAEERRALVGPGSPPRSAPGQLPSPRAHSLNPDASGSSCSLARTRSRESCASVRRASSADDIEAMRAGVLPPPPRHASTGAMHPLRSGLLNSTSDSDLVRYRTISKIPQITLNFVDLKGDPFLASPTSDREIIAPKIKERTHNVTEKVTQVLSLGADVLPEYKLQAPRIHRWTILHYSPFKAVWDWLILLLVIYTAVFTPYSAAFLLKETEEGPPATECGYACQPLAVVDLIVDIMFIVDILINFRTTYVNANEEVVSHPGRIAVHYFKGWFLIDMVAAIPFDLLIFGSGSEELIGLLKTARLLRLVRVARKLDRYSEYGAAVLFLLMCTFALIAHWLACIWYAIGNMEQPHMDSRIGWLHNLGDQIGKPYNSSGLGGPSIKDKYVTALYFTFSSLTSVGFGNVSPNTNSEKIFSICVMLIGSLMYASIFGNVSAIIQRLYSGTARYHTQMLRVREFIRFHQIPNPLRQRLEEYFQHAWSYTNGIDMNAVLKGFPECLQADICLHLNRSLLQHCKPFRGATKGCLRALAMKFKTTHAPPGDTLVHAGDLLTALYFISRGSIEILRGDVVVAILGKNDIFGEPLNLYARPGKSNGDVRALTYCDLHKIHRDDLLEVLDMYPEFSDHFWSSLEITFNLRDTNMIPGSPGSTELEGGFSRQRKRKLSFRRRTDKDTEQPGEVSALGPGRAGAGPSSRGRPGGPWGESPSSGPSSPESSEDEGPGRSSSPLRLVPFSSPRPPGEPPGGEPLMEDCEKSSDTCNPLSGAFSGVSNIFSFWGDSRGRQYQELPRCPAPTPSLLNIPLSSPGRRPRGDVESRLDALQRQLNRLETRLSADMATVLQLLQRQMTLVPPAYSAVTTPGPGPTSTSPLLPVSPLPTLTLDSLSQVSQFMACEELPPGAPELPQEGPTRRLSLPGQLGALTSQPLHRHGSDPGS
How it was run: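 Cells were infected with hERG-BacMam virus for 4 hrs at room temperature, grown overnight, then seeded at 2000/well. After dye loading and roughly 10 min compound treatment, thallium influx was triggered and fluorescence recorded.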

[9] = target: Glucagon-like peptide 1 receptor (Homo sapiens) (UniProt P43220); assay: qHTS of GLP-1 Receptor Agonists: LOPAC Validation (AID 624148);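 also: higher luminescence signal means agonism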
Chain of Glucagon-like peptide 1 receptor (Homo sapiens) (P43220 whole entry, looked up): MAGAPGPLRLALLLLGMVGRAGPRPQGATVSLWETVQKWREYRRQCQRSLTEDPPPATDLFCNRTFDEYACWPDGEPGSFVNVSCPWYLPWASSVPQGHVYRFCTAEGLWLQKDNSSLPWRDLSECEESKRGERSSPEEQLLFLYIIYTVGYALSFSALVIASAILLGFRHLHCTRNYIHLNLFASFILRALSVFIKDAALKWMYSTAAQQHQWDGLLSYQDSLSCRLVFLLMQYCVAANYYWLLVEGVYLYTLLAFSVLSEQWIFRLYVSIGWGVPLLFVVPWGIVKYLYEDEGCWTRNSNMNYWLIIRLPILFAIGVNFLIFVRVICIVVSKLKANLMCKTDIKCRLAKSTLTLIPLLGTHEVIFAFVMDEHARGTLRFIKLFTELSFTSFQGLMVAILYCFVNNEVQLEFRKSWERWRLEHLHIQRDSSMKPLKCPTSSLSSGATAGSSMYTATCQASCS
How it was run: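 HEK293 cells stably co-expressing a cAMP-responsive luciferase reporter and a hypersensitive GLP-1R were plated 12 h at 37 °C and exposed to compounds for 4-6 hr at 37 °C, 5% CO2. Luminescence was read 12 min after adding detection reagent.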

[10] = qHTS of Nrf2 Activators: LOPAC Validation (AID 624149)
How it was run: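 Cells (AREc32_Fluc) are plated at 1000 per well in OPTI-MEM containing 5% FBS and left overnight. Compounds are pinned in and incubated 24 hr at 37 deg C, and firefly luciferase is detected with Steady-Glo.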

[11] = HTS Assay for Allosteric Antagonists of the Human D2 Dopamine Receptor: Hit Validation in HTRF (AID 624455);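 also: stable D1 dopamine receptor cell line scored for blocking the D1 response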
How it was run: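 Inhibition of the D1-mediated response is measured by HTRF in cells that stably express the D1 dopamine receptor. Compounds reaching this step are hits from calcium-flux antagonism testing at EC80 dopamine in inducible Hek293 Trex D2 cells.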

[12] = target: Arylsulfatase A (Homo sapiens) (UniProt P15289); assay: qHTS screen for enhancers of Arylsulfatase A (ASA1): LOPAC Validation Assay (AID 720538); also: potency is read from the fitted curve at half-maximal effect
Chain of Arylsulfatase A (Homo sapiens) (P15289 whole entry, looked up): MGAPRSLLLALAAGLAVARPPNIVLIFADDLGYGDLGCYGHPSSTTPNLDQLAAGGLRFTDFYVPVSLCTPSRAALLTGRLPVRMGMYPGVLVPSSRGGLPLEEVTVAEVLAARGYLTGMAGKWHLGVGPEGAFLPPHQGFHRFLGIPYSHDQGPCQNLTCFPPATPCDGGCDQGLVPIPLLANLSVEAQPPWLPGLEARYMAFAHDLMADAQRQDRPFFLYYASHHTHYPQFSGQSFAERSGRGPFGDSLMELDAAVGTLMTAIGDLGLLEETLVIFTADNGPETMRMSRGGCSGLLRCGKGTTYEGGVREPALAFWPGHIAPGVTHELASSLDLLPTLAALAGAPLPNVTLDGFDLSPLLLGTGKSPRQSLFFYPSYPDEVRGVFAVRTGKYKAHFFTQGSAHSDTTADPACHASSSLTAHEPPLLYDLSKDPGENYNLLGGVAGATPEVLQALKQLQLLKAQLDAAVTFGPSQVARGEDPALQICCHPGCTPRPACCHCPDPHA
How it was run: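 First, ASA-I179S fibroblasts from an MLD patient adhered for 6 hrs. Next, compounds were added for 48h. Then pNCS substrate (0.5mM final) with lysis buffer reacted 14h at room temperature before NaOH stop and fluorescence measurement.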

[13] = qHTS for compounds that reverse cellular toxicity of Amyloid beta (A-beta) peptide in yeast: LOPAC Validation Assay (AID 720559)
How it was run: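 Activity is expressed relative to DMSO and an equimolar ferric chloride/clioquinol mix. Compounds were pinned into medium with A-beta-expressing yeast, grown 48 hr at 30 C, then read by absorbance at 600 nm.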

[14] = qHTS for Activators of Parkin Expression: LOPAC Validation Assay (NLuc Reporter) (AID 720572)
How it was run: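 Cells harboring the Parkin-promoter coincidence reporter were treated for 24 h at seven concentrations. NLuc output was measured sequentially after the FLuc channel and scaled between DMSO and positive control values.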

[15] = qHTS for Activators of Parkin Expression: LOPAC Validation Assay (FLuc Reporter) (AID 720573)
How it was run: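 A neuronal cell line harbouring FLuc and NLuc reporters behind the Parkin promoter was exposed to compounds for 24 h. Firefly luciferase signal, measured after 10 min with detection reagent, was scaled to DMSO and positive-control wells.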

[16] = target: Hexokinase-4 (Homo sapiens) + Glucokinase regulatory protein (Homo sapiens) (UniProt P35557+Q14397); assay: qHTS assay for inhibitors of recombinant human GCK-GKRP interaction: ADP-Glo assay (AID 743206)
Chain of Hexokinase-4 (Homo sapiens) + Glucokinase regulatory protein (Homo sapiens) (P35557 whole entry, looked up): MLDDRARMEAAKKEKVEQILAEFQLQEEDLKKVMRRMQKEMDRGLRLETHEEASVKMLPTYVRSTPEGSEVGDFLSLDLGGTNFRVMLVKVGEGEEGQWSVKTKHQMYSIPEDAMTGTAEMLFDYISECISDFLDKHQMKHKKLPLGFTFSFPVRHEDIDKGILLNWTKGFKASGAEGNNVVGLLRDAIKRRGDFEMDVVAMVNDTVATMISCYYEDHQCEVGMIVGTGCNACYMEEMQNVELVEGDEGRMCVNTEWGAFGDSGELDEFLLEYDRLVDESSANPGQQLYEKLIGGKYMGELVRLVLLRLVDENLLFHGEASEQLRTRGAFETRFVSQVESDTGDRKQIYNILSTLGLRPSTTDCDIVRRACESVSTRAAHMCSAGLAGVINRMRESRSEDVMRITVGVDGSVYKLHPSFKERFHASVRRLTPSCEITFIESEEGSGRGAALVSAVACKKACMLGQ
Chain of Hexokinase-4 (Homo sapiens) + Glucokinase regulatory protein (Homo sapiens) (Q14397 whole entry, looked up): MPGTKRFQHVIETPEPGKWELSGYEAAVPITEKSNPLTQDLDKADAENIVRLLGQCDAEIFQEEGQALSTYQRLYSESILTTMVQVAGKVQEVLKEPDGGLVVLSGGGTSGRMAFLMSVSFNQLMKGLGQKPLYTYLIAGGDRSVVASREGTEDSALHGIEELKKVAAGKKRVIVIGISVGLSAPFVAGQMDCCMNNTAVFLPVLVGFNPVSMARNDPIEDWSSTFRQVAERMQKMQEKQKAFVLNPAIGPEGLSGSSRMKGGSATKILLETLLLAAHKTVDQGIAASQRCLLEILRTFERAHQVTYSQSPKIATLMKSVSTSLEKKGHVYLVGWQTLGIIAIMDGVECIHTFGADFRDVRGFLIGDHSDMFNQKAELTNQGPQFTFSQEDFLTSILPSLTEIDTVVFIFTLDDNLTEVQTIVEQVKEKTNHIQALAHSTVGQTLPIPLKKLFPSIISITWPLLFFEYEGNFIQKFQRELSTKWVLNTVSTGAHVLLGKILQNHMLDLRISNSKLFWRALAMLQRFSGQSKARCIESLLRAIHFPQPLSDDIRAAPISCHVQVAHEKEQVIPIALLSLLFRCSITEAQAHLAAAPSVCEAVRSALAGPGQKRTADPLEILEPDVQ
How it was run: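 Pin-transferred compounds meet a 15 nM GST-GCK/15 nM FLAG-GKRP/2 uM S6P mix (dispense concentrations). ATP is then added to 0.4 mM final with 5 mM glucose, and the reaction runs 60 min at room temperature. ADP is quantified luminescently.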

[17] = Natriuretic polypeptide receptor (hNpr1) antagonism - Pilot counterscreen GloSensor control cell line (AID 1347045; calls by dose curve; also: potency is read from the fitted curve at half-maximal effect)
How it was run: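 Cells were first seeded and incubated overnight at 37C, then loaded with 2% GloSensor substrate for 2 h. Compounds were added for 30 min at room temperature, followed by a baseline read, 50 uM SNP and a final read after 20 min.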

[18] = NS1 protein of Zika virus - qHTS assay to identify small molecule inhibitors in human HEK 293 cells (AID 1347053); also: series mostly up to about 46 µM; nearly all actives have a fitted effect of over 55% in size
How it was run: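 Compound-treated (1 h pre-infection) HEK 293 cells infected with ZIKV MR766, MOI = 0.5; after 24 h at 37 C, NS1 read by TR-FRET; data normalized to uninfected and infected controls.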

[19] = target: T1, Tyrosine-protein phosphatase non-receptor type substrate 1 (Homo sapiens) + Leukocyte surface antigen CD47 (Homo sapiens) (UniProt P78324+Q08722); assay: CD47-SIRPalpha protein protein interaction - LANCE assay qHTS validation (AID 1347057; active = well fitted curve in the direction sought with a large enough effect in the signal ratio, with a control signal flat, not every such curve was filed as active; the % refers to the signal ratio; also: series mostly up to about 38 µM)
T1 sequence (P78324 whole entry, looked up, the tested form may be a part): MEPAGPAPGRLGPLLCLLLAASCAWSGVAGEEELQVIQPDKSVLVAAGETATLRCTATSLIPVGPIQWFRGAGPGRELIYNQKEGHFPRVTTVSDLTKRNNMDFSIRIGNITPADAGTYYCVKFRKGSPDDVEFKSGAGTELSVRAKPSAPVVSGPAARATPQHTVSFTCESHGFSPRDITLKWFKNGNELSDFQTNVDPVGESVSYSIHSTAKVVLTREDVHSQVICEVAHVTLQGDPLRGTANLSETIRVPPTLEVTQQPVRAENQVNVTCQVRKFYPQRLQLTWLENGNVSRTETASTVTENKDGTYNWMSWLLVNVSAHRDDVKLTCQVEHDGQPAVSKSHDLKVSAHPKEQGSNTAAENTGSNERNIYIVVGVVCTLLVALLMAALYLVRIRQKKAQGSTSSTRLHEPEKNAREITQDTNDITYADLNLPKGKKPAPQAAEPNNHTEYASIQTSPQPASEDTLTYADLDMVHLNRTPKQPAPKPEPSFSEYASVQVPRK
T1 sequence (Q08722 whole entry, looked up, the tested form may be a part): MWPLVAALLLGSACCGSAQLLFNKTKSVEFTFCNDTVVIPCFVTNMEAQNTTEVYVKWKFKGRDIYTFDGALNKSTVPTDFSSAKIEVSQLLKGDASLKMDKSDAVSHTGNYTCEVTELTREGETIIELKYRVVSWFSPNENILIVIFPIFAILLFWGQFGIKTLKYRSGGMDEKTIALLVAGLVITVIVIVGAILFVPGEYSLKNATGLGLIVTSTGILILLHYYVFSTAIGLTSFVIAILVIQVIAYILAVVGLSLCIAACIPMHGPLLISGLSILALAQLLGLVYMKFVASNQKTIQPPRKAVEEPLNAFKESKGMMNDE
How it was run: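 Inhibition of soluble CD47/SIRPalpha ectodomain association by titrated compounds, measured as 665/615 nm time-resolved FRET ratio after sequential 30 min room-temperature incubations.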

[20] = target: T1, Tyrosine-protein phosphatase non-receptor type substrate 1 (Homo sapiens) + Leukocyte surface antigen CD47 (Homo sapiens); assay: CD47-SIRPalpha protein protein interaction - Alpha assay qHTS validation (AID 1347059)
How it was run: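 In PBS (pH 7.4) with 0.05% IGEPAL CA-630, compound is preincubated with biotin-Avi-SIRPalpha ectodomain before His-CD47 ectodomain and affinity beads are added. Light-protected room-temperature incubations; AlphaScreen readout.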

[21] = target: Parathyroid hormone/parathyroid hormone-related peptide receptor (Homo sapiens) (UniProt Q03431); assay: qHTS for PTHR1 Agonists: Optimization Screen against the NCGC LOPAC library (AID 1347079);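 also: GloSensor cAMP luminescence in HEK-293 GP2 cells expressing human PTHR1 with IBMX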
How it was run: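 HEK-293 GP2 cells, PTHR1 + GloSensor cAMP; 3000 cells/well, o/n. Luciferin + IBMX 0.5mM each (stock), 1 hr 37C. Cpd titration, 1 hr 37C. Lum after 15 min RT. Ctrl M-PTH(1-15) top 10uM.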

SMILES: Nc1c(S(=O)(=O)O)cc(Nc2ccc(Nc3nc(Cl)nc(Nc4ccc(S(=O)(=O)O)cc4)n3)c(S(=O)(=O)O)c2)c2c1C(=O)c1ccccc1C2=O
- Potency [1]: inactive
- activation [2]: 1.5%
- outcome [3]: inactive
- outcome [4]: inactive
- Potency [5]: 2.39 µM (active)
- Potency [6]: 5.36 µM (active)
- Potency [7]: 6.31 µM (active)
- Potency [8]: inactive
- outcome [9]: inactive
- outcome [10]: inactive
- outcome [11]: inactive
- Potency [12]: 26.9 µM (active)
- outcome [13]: inactive
- outcome [14]: inactive
- Potency [15]: inactive
- outcome [16]: inactive
- Potency [17]: 9.27 µM (active)
- outcome [18]: inactive
- outcome [19]: inactive
- Potency [20]: 11.7 µM (active)
- outcome [21]: inactive

Source: PubChem BioAssay (NCATS)
